Experimental data as given in PubChem BioAssay (EPA / NIEHS).
Records with an inconclusive call do not appear. The source made the active and inactive calls. Rule for the calls, unless noted: active = hit-call score of the fitted dose curve at least 0.9, where 1 is the maximum; inactive = score below 0.9.

Experiments:
[1] = CCTE_Shafer_MEA_dev_inter_network_spike_interval_mean: CCTE's Neural Network Formation Assay for Mean Inter-network Spike Interval, Shafer Lab (AID 2284047)
Summary of the method: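 Compound was given at plating to primary rat cortical neurons and renewed with full medium changes on DIV 5 and 9. Extracellular activity was recorded on days 5, 7, 9, 12; AUC values were fitted for loss relative to DMSO control.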

[2] = CCTE_Shafer_MEA_dev_network_spike_number: CCTE's Neural Network Formation Assay for Number of Network Spikes, Shafer Lab (AID 2284048);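 note: synchronized bursts across electrodes counted on days 5 7 9 12 and integrated as AUC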
Summary of the method: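 Developing networks of primary rat cortical neurons are treated over 12 days starting at plating, with media and compound fully replaced on DIV 5 and 9. Network spike counts from four recording days are integrated as trapezoidal AUC.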

[3] = CCTE_Shafer_MEA_dev_network_spike_peak: CCTE's Neural Network Formation Assay for Mean Number of Electrodes in Network Spike, Shafer Lab (AID 2284049)
Summary of the method: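 Rat cortical primary culture, 1.5 x 10^5 cells/well, 48-well MEA (16 electrodes/well). Dosing day 0 through DIV 12, full media/compound exchange DIV 5, 9. AxIS adaptive spike detection; AUC over days 5/7/9/12; loss-of-signal vs DMSO.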

[4] = CCTE_Shafer_MEA_dev_spike_duration_mean: CCTE's Neural Network Formation Assay for Mean Spike Duration, Shafer Lab (AID 2284051);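 note: mean network spike duration pooled as area under curve over DIV 5 to 12 recordings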
Summary of the method: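 With DMSO as baseline, loss of mean network spike duration was scored from extracellular recordings of rat cortical neurons on MEA plates. Exposure spanned plating to DIV 12; the four recording days were collapsed into one AUC value.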

[5] = CCTE_Shafer_MEA_dev_network_spike_duration_std: CCTE's Neural Network Formation Assay for Standard Deviation of Network Spike Duration, Shafer Lab (AID 2284052);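 note: area under curve of spike duration SD across recording days 5 to 12; hits are decreases in network spike duration SD versus DMSO vehicle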
Summary of the method: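 Developing networks of rat cortical neurons were exposed over twelve days in vitro on 48-well MEA plates. Trapezoidal AUC of recordings (DIV 5–12) was analysed for signal loss relative to DMSO vehicle.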

[6] = CCTE_Shafer_MEA_dev_per_network_spike_spike_number_mean: CCTE's Neural Network Formation Assay for Mean Number of Spikes in a Network Spike, Shafer Lab (AID 2284053)
Summary of the method: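 First, rat cortical cells (1.5 x 10^5/well) were seeded onto MEA wells; second, dosing began at plating and was refreshed on DIV 5 and 9; finally, network-spike spike counts across DIV 5–12 were summarized as AUC.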

[7] = CCTE_Shafer_MEA_dev_per_network_spike_spike_percent: CCTE's Neural Network Formation Assay for Percent of Spikes in a Network Spike, Shafer Lab (AID 2284054)
Summary of the method: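 Rat primary cortical cultures, 1.5 x 10^5 cells/well on MEA. Continuous compound exposure d0–12, medium/compound renewed DIV 5, 9. Network-spike spike % (0.05 s peak window), AUC over 4 recordings, DMSO baseline.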

[8] = CCTE_Shafer_MEA_dev_LDH: CCTE's Lactate Dehydrogenase Assay for Cytotoxicity in the Neural Network Formation Assay, Shafer Lab (AID 2284068; active = hit-call score of the fitted dose curve at least 0.9, where 1 is the maximum;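 note: exposure for twelve days from plating with re-dosing on DIV 5 and 9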)
Summary of the method: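 Developing rat cortical networks on MEA plates are exposed to compound for 12 days from plating. LDH activity is measured spectrophotometrically, with DMSO as baseline.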

[9] = CCTE_Shafer_MEA_dev_AB: CCTE's Alamar Blue Assay for Cytotoxicity in the Neural Network Formation Assay, Shafer Lab (AID 2284083; active = hit-call score of the fitted dose curve at least 0.9, where 1 is the maximum;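 note: resazurin reduction fluorescence as viability of cultured neurons; twelve days of exposure from plating with re-dosing on DIV 5 and 9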)
Summary of the method: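 Cytotoxicity companion to the developmental MEA: primary rat cortical neurons, 12-day exposure starting day 0, compound refreshed DIV 5 and 9; resazurin fluorescence, fitted against DMSO vehicle.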

[10] = CCTE_Shafer_MEA_dev_mutual_information_norm: CCTE's Neural Network Formation Assay for Mutual Information Normalization, Shafer Lab (AID 2284091)
Summary of the method: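 Developing rat cortical networks on 16-electrode MEA wells are treated throughout formation (DIV 0–12). Shared electrode information is recorded four times, converted to area-under-curve, and fitted for decreases against DMSO vehicle.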

[11] = CCTE_Mundy_HCI_Cortical_Synap_Neur_Matur_NeuriteSpotCountPerNeuriteLength: CCTE's Synaptogenesis and Neurite Maturation Assay in rat cortical cells for Neurite Spot Count per Neurite Length, Mundy Lab (AID 2284210)
Summary of the method: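 Primary rat cortical neurons, compound exposure DIV 7–12, 288.33 h endpoint. Hoechst, anti-MAP2 and anti-synaptophysin labelling; neurite-associated puncta per neurite length scored by automated imaging relative to DMSO controls.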

[12] = CCTE_Mundy_HCI_Cortical_NOG_NeuriteLength: CCTE's Neurite Outgrowth Assay in rat cortical cells for Neurite Length, Mundy Lab (AID 2284213)
Summary of the method: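 Neurite length was read by high-content imaging of βIII-tubulin-labelled neurites in rat primary cortical cultures. Activity was fitted relative to DMSO.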

[13] = CCTE_Mundy_HCI_Cortical_Synap_Neur_Matur_NeuriteLength: CCTE's Synaptogenesis and Neurite Maturation Assay in rat cortical cells for Neurite Length, Mundy Lab (AID 2284214)
Summary of the method: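 Rat primary cortical cultures, AraC added DIV 5, dosed DIV 7 through DIV 12 […]. Fixed, MAP2/synaptophysin immunostained with Hoechst; neurite length by high-content imaging, fitted in positive direction versus DMSO.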

[14] = CCTE_Mundy_HCI_Cortical_Synap_Neur_Matur_SynapseCount: CCTE's Synaptogenesis and Neurite Maturation Assay in rat cortical cells for Synapse Count, Mundy Lab (AID 2284218)
Summary of the method: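 Rat primary cortical cultures, AraC at DIV 5, chemical dosing DIV 7 to DIV 12 (288.33 h). Fixed cells stained for MAP2, synaptophysin and Hoechst; synapses per neuron counted by high-content imaging, loss of signal versus DMSO.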

[15] = CCTE_Mundy_HCI_hN2_NOG_NeuriteCount: CCTE's Neurite Outgrowth Assay in human hN2 cells for Neurite Count, Mundy Lab (AID 2284219; active = hit-call score of the fitted dose curve at least 0.9, where 1 is the maximum)
Summary of the method: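 In this morphology assay, hNP1-derived neurons received test chemical 2 h post-plating and were fixed two days later in warm paraformaldehyde/sucrose containing Hoechst 33342. Neurites, labelled by rabbit anti-βIII-tubulin (1:800) and Alexa Fluor-488 (1:500), were counted automatically.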

[16] = CCTE_Mundy_HCI_hN2_NOG_NeuriteLength: CCTE's Neurite Outgrowth Assay in human hN2 cells for Neurite Length, Mundy Lab (AID 2284220; active = hit-call score of the fitted dose curve at least 0.9, where 1 is the maximum)
Summary of the method: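 Plate hNP1-derived neurons, then add chemical 2 h later as a 1/10 dilution. Stain with anti-βIII-tubulin then Alexa Fluor-488 secondary, and image automatically to measure neurite length.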

[17] = CCTE_Mundy_HCI_Cortical_Synap_Neur_Matur_CellBodySpotCount: CCTE's Synaptogenesis and Neurite Maturation Assay in rat cortical cells for Cell Body Spot Count, Mundy Lab (AID 2284223)
Summary of the method: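 Rat cortical neurons; AraC @ DIV 5; dose + media change DIV 7; fix DIV 12; anti-MAP2/anti-synaptophysin IF, Hoechst; HCI count of soma synaptophysin puncta/neuron; DMSO = negative control.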

[18] = CCTE_Mundy_HCI_hNP1_Pro_ResponderAvgInten: CCTE's Proliferation Assay in human neuroprogenitor cells, Mundy Lab (AID 2284224; active = hit-call score of the fitted dose curve at least 0.9, where 1 is the maximum;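 note: human neural progenitor cells hNP1 derived from WA09 embryonic stem cells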)
Summary of the method: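 Proliferation was scored as BrdU labelling intensity in human neural progenitors derived from WA09 embryonic cells, measured 26.25 hours after chemical dosing. Activity was fitted relative to DMSO.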

[19] = CCTE_Mundy_HCI_Cortical_NOG_NeuronCount: CCTE's Neurite Outgrowth Assay in rat cortical cells for Neuron Count, Mundy Lab (AID 2284236; active = hit-call score of the fitted dose curve at least 0.9, where 1 is the maximum;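 note: neurons counted by imaging betaIII-tubulin and Hoechst stained cortical cells; cells exposed to compound for about 48 hours before fixation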)
Summary of the method: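 Read-out: neuron number by high-content imaging of betaIII-tubulin (Alexa Fluor-488) and Hoechst-labelled rat primary cortical cells.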

[20] = CCTE_Mundy_HCI_hNP1_Casp3_7: CCTE's Caspase-Glo 3/7 Assay in human neuroprogenitor cells for Apoptosis, Mundy Lab (AID 2284240)
Summary of the method: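 Apoptosis is scored by activated caspase-3/7 luminescence in WA09-derived neural progenitor cells, measured 26.5 h after chemical dosing. Values represent gain of signal relative to DMSO vehicle.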

Measured: outcome

O=C(O)CNCP(=O)(O)O
inactive: all assays above
